Results filed as inconclusive are left out. Activity calls are given as the source filed them. Unless noted, calls follow the shape of the dose curve; as a rule, active = well fitted curve in the direction sought with a large enough effect; inconclusive = small, poorly fitted or top-dose-only effect, or another doubt; inactive = no such curve, though single readings can be large; an effect the other way counts as inactive or inconclusive.

This passage reports Potency, activity change, negative = inhibition and max response results from PubChem BioAssay (NCATS).

Assay [1] has as its target Cytochrome P450 3A4 (Homo sapiens) (UniProt P08684). The experiment in a line: qHTS Assay for Inhibitors and Substrates of Cytochrome P450 3A4 (AID 884). Also: % is scaled to controls: 0 for no effect and ±100 for the full control effect; nearly all actives have a fitted effect of over 50% in size. An outline of the steps: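 20 nM human CYP3A4 with 25 uM Luciferin-PPXE (at KM) in 200 mM KPO4, preincubated 10 min with compound; NADPH regeneration started a 60 min RT reaction. Luciferin detected by luminescence, normalized to 57 uM ketoconazole as full inhibition.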

A short description of assay [2]: Confirmation and Secondary Assay for Modulators of Hemoglobin Beta Chain Splicing at IVS2 654 locus (AID 910).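 Also: HeLa cells stably carrying EGFP split by mutant beta-globin IVS2-654 intron; per-well total GFP intensity by laser scanning cytometry after 2-day treatment; % of control where 0% means no effect.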 The method, boiled down:
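Readout: per-well total peak green fluorescence (488 nm ex, 500–520 nm em) from objects 5–250 µm, reflecting correct splicing of an EGFP-654 reporter. Compounds were applied for 2 days at 37 °C to overnight-plated HeLa EGFP-654 cells; controls were DMSO and 500 nM IVS2-654 PNA.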

Assay [3] can be described thus: Confirmation and Secondary Assay for Modulators of Hemoglobin Beta Chain Splicing at IVS2 705 locus (AID 930).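 Also: HeLa cells stably expressing the EGFP-705 splicing reporter; GFP fluorescence per well restored by corrected splicing of the IVS2-705 intron in EGFP; % of control where 0% means no effect.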 An outline of the steps:
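Per-well GFP, captured at 1 x 8 µm resolution with 488 nm excitation, served as the read-out for HeLa EGFP-705 cells incubated 2 days with test compound versus DMSO.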

A short description of assay [4]: qHTS Assay for Lipid Storage Modulators (AID 1519; calls by dose curve; as to activity change, negative = inhibition: % is scaled to controls: 0 for no effect and ±100 for the full control effect). As to conditions: Drosophila S3 cells, BODIPY lipid droplet/cell ratio, laser cytometry, cells loaded with oleic acid; for activity change, negative = inhibition: at 57.5 µM (top of the series). The method, boiled down:
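Cells seeded at 5,000 per well were treated with compounds over a concentration series and loaded with oleic acid (400 uM, as added). Lipid droplet fluorescence (488 nm excitation, 500-530 nm channel) was read by laser-scanning cytometry and normalized to 20 uM Triacsin C.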

For assay [5], the target named is Ubiquitin carboxyl-terminal hydrolase 1 (Homo sapiens) (UniProt O94782). The experiment in a line: Inhibitors of USP1/UAF1: Pilot qHTS (AID 504865).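 Also: rhodamine fluorescence freed from ubiquitin-rhodamine substrate followed over time; top concentration of the series differs between compounds; % is scaled to controls: 0 for no effect and ±100 for the full control effect; nearly all actives have a fitted effect of over 35% in size.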 An outline of the steps:
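USP1/UAF1 complex at 1 nM preincubated 15 min at room temperature with compound, then Ub-Rho substrate added at 150 nM final. Fluorescence (480/540 nm) read kinetically in 50 mM HEPES pH 7.8, 0.5 mM EDTA, 1 mM TCEP, 0.1 mg/ml BSA, 0.01% Tween-20.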
In general terms: qHTS replaces the single test concentration by a dilution series.

Setting [6] is: measured here: cell count channel max response.
[7] abbreviates: measured here: lipid channel max response.

Sequence of Ubiquitin carboxyl-terminal hydrolase 1 (Homo sapiens) (O94782 whole entry, looked up): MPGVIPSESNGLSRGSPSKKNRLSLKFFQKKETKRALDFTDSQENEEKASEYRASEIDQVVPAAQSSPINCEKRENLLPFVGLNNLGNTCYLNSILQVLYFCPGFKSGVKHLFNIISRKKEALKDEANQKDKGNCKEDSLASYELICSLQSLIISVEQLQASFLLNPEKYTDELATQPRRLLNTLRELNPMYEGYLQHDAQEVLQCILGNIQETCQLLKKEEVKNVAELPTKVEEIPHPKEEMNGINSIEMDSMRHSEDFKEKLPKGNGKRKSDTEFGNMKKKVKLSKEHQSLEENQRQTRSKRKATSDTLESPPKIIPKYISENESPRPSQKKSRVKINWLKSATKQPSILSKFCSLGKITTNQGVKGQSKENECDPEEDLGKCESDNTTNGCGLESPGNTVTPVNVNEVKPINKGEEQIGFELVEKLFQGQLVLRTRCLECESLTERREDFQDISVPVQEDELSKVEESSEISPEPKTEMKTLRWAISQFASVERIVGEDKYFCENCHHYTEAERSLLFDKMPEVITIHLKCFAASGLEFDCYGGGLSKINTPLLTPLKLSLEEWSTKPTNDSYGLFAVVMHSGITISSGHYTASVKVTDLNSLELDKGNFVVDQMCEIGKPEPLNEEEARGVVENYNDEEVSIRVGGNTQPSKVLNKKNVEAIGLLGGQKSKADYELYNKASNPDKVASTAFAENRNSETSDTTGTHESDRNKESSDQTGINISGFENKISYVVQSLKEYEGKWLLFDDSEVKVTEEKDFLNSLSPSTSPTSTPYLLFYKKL
Sequence of Cytochrome P450 3A4 (Homo sapiens) (P08684 whole entry, looked up): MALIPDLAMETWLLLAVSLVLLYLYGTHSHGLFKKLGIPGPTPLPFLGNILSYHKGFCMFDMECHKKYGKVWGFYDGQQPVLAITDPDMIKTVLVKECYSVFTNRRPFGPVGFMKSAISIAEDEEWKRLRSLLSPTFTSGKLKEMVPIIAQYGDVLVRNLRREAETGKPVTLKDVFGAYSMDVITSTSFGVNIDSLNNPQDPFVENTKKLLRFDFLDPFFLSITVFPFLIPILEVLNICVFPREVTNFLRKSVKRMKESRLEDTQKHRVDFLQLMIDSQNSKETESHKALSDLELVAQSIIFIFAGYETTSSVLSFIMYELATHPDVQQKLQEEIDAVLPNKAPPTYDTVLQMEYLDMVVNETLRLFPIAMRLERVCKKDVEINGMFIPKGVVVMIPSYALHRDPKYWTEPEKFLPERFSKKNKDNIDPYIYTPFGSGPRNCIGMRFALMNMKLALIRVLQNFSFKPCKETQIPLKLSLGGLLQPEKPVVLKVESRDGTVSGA

Consider `CC(C)C1COc2cc3oc(=O)ccc3cc2O1` (stereo unspecified), for which the Potency result in assay [1], in assay [2], in assay [3] and in assay [5] was “inactive” each time. Besides, in assay [4], the activity change, negative = inhibition was 9.84% (inactive). Besides, the results for the max response in assay [4] (setting [6]) and in assay [4] (setting [7]) were 6% and 13.7%, respectively.

Take `COc1cc(-c2coc3cc(O[C@H]4OC(CO)C(O)C(O)C4O)c(OC)c(O)c3c2=O)cc(O)c1OC` (stereo partly specified): the Potency entry in assay [1], in assay [2], in assay [3] and in assay [5] was “inactive” in each case. Besides, in assay [4], the activity change, negative = inhibition was 7.43% (inactive). Also, the values for the max response in assay [4] (setting [6]) and in assay [4] (setting [7]) were 6.4% and 13.8%, respectively.

For the compound `O=C(O)C1CC(C2CCCCN2)CN2CCCCC12` (stereo unspecified), the Potency entry in assay [1], in assay [3] and in assay [5] was “inactive” each time. In assay [4], the activity change, negative = inhibition was 2.57% (inactive). In addition, the max response in assay [4] (setting [6]) was -1.28%; in assay [4] (setting [7]), 1.78%.

For `CC(=O)Oc1ccc2c(c1OC(C)=O)OCC1(O)Cc3c(cc(OC(C)=O)c(OC(C)=O)c3OC(C)=O)C21` (stereo unspecified), the Potency entry in assay [1], in assay [2], in assay [3] and in assay [5] was “inactive” in each case. Besides, the activity change, negative = inhibition in assay [4] is 0.943% (inactive). Moreover, the results for the max response in assay [4] (setting [6]) and in assay [4] (setting [7]) were 9.82% and 11.3%, respectively.

Turning to `CC(=O)N[C@H](Cc1c[nH]c2ccccc12)C(N)=O`, the Potency result in assay [1], in assay [3] and in assay [5] was “inactive” throughout. In assay [4], the activity change, negative = inhibition was 4.6% (inactive). Moreover, the max response in assay [4] (setting [6]) was 3.77%; in assay [4] (setting [7]), 4.03%.

Turning to `COc1cccc(/C=C/C(=O)O)c1C(C)C`, the Potency entry in assay [1], in assay [3] and in assay [5] was “inactive” each time. Besides, in assay [4], the activity change, negative = inhibition is 9.75% (inactive). In addition, the figures for the max response in assay [4] (setting [6]) and in assay [4] (setting [7]) were 13% and 26.7%, respectively.

Take `CC(=O)OCC(OC(C)=O)C(OC(C)=O)C(OC(C)=O)C(OC(C)=O)C(COC(C)=O)OC(C)=O` (stereo unspecified): the Potency result in assay [1], in assay [2], in assay [3] and in assay [5] was “inactive” throughout. Besides, the activity change, negative = inhibition in assay [4] was 10.5% (inactive). Besides, the results for the max response in assay [4] (setting [6]) and in assay [4] (setting [7]) were 5.07% and 17.8%, respectively.

Take `CC(=O)OC1CC[C@@]2(C)C3=CC(=O)[C@]4(C)C(CC5OC6(OCC(C)CC6Br)C(C)C54)C3CC[C@H]2C1` (stereo partly specified): the Potency entry in assay [1], in assay [3] and in assay [5] was “inactive” in each case. Also, the activity change, negative = inhibition in assay [4] is -8.55% (inactive). For the same compound, the figures for the max response in assay [4] (setting [6]) and in assay [4] (setting [7]) were -17.7% and -20.5%, respectively.

`NC1=NCCN1CC(=O)O`: the Potency result in assay [1], in assay [2], in assay [3] and in assay [5] was “inactive” each time. In addition, the activity change, negative = inhibition in assay [4] was 4.53% (inactive). The max response in assay [4] (setting [6]) is 1.34%; in assay [4] (setting [7]) it was 10.9%.

For `CC(=O)OCCC(C)CCC=C(C)C` (stereo unspecified), the Potency entry in assay [1], in assay [2], in assay [3] and in assay [5] was “inactive” in each case. Also, the activity change, negative = inhibition in assay [4] was 5.97% (inactive). The max response in assay [4] (setting [6]) turned out to be 4.67%; in assay [4] (setting [7]) it was 12.4%.

Take `COc1ccccc1/C=C\C(=O)O`: the Potency result in assay [1], in assay [2], in assay [3] and in assay [5] was “inactive” each time. The activity change, negative = inhibition in assay [4] is -2.1% (inactive). Moreover, the max response in assay [4] (setting [6]) and in assay [4] (setting [7]) was 4.2% in each case.

With `Nc1ncnc2nc(Cl)[nH]c12`, the Potency entry in assay [1], in assay [2], in assay [3] and in assay [5] was “inactive” throughout. Besides, the activity change, negative = inhibition in assay [4] was 2.56% (inactive). In addition, the values for the max response in assay [4] (setting [6]) and in assay [4] (setting [7]) were -7.94% and -3%, respectively.

For `COc1cc2c(cc1OC)C1(O)C(=O)c3ccc(O)c(C(=O)O)c3OC1CO2` (stereo unspecified), the Potency entry in assay [1], in assay [2], in assay [3] and in assay [5] was “inactive” throughout. Also, the activity change, negative = inhibition in assay [4] was 8.88% (inactive). In addition, the values for the max response in assay [4] (setting [6]) and in assay [4] (setting [7]) were 8.21% and 21.1%, respectively.

`C[C@@H]1/C(=N/O)CC2C[C@@H]1C2(C)C`: the Potency result in assay [1], in assay [2], in assay [3] and in assay [5] was “inactive” throughout. Further, the activity change, negative = inhibition in assay [4] is 2.67% (inactive). Besides, the max response in assay [4] (setting [6]) came out at 9.02%; in assay [4] (setting [7]) it was 13.7%.

In the case of `OCc1ccccc1O[C@H]1OC(CO)C(O)C(O)C1O` (stereo partly specified), the Potency entry in assay [1], in assay [2], in assay [3] and in assay [5] was “inactive” each time. Moreover, the activity change, negative = inhibition in assay [4] is 3.66% (inactive). The max response in assay [4] (setting [6]) was found to be 2.55%; in assay [4] (setting [7]), 8.97%.

Take `NC(CSCSCC(N)C(=O)O)C(=O)O` (stereo unspecified): the Potency result in assay [1], in assay [2], in assay [3] and in assay [5] was “inactive” throughout. Moreover, in assay [4], the activity change, negative = inhibition was 1.54% (inactive). The max response was determined as 7.28% in assay [4] (setting [6]) and 12.4% in assay [4] (setting [7]).

As to `NC(N)=NCCCC(NC(=O)C(N)Cc1ccc(O)cc1)C(=O)O` (stereo unspecified), the Potency entry in assay [1], in assay [3] and in assay [5] was “inactive” throughout. In addition, in assay [4], the activity change, negative = inhibition was 5.19% (inactive). Moreover, the max response worked out at 20.9% in assay [4] (setting [6]) and 29% in assay [4] (setting [7]).

`Cc1onc(-c2ccccc2)c1C(=O)NC1C(=O)N2C(C(=O)O)C(C)(C)S[C@@H]12` (stereo partly specified): the Potency entry in assay [1], in assay [2], in assay [3] and in assay [5] was “inactive” in each case. In assay [4], the activity change, negative = inhibition was 9.92% (inactive). For the same compound, the max response in assay [4] (setting [6]) stood at 9.88%; in assay [4] (setting [7]), 24.8%.

As to `OCC(O)C(O)[C@H](O[C@H]1OC(CO)C(O)C(O)C1O)[C@H](O)CO` (stereo partly specified), the Potency result in assay [1], in assay [2], in assay [3] and in assay [5] was “inactive” throughout. In addition, the activity change, negative = inhibition in assay [4] was 3.91% (inactive). The max response stood at 11.8% in assay [4] (setting [6]) and 16% in assay [4] (setting [7]).

`COc1c(O)cccc1O`: the Potency entry in assay [1], in assay [2], in assay [3] and in assay [5] was “inactive” throughout. Further, the activity change, negative = inhibition in assay [4] was 5.35% (inactive). For the same compound, the max response in assay [4] (setting [6]) is -1.6%; in assay [4] (setting [7]) it was 5.81%.

`O=C(NCO)c1cccnc1`: the Potency entry in assay [1], in assay [3] and in assay [5] was “inactive” throughout. Further, the activity change, negative = inhibition in assay [4] was 5.95% (inactive). The max response in assay [4] (setting [6]) worked out at 14.8%; in assay [4] (setting [7]) it was 25.7%.

Consider `Nc1nc(O)c2ncn([C@H]3CC[C@@H](CO)O3)c2n1`, for which the Potency result in assay [1], in assay [2], in assay [3] and in assay [5] was “inactive” in each case. Also, the activity change, negative = inhibition in assay [4] is 7.72% (inactive). In addition, the max response in assay [4] (setting [6]) was -2.43%; in assay [4] (setting [7]), 2.95%.

Turning to `CCC(C(=O)O)c1ccccc1` (stereo unspecified), the Potency result in assay [1], in assay [3] and in assay [5] was “inactive” in each case. Further, the activity change, negative = inhibition in assay [4] is 0.321% (inactive). The max response in assay [4] (setting [6]) came to 8.63%; in assay [4] (setting [7]), 10.3%.

For `CC1(C)Oc2ccc3ccc(=O)oc3c2CC1O` (stereo unspecified), the Potency result in assay [1], in assay [2], in assay [3] and in assay [5] was “inactive” each time. Also, the activity change, negative = inhibition in assay [4] is -1.55% (inactive). Further, the figures for the max response in assay [4] (setting [6]) and in assay [4] (setting [7]) were 16% and 13.9%, respectively.
